Experimental data reported in PubChem BioAssay AID540321 (Johns Hopkins Ion Channel Center, 2011).
Activity calls are given as the source filed them.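 The calls were made as follows: active = Inhibition of the Kir2.1 potassium channel over 30% at some tested dose, plus a fitted dose response curve; inactive = no Kir2.1 inhibition at any dose, or no curve fitted.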

Target: Inward rectifier potassium channel 2 (Mus musculus) (UniProt P35561)
Assay: off-target blockade of inward rectifier Kir2.1 – cell-based, FluxOR thallium flux, CRC round 2, selectivity assay for KCNK9 inhibitor project, SAR follow-up (AID 540321)
Conditions: Kir2.1-expressing cells; series mostly up to 30 µM; fluorescence ratio, lower = inhibition: at the top concentration

Inward rectifier potassium channel 2 (Mus musculus), sequence (P35561 whole entry, looked up): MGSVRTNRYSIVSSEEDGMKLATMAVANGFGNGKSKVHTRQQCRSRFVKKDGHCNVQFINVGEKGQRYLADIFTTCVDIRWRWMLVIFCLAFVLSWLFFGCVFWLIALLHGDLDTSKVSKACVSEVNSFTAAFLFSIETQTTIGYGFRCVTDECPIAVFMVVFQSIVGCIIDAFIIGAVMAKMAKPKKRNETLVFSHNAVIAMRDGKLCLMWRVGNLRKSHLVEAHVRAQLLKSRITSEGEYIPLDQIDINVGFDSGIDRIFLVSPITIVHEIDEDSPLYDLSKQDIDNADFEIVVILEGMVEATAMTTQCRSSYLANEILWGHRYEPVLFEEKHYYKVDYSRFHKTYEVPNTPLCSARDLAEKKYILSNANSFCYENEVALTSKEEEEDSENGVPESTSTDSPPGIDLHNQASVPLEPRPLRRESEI

Fluorescence ratio, lower = inhibition, inactive:
Cc1cccc(C(=O)Nc2cccc(NC(=O)c3ccccc3C)c2)c1 1.81, Cc1cccc(C(=O)Nc2cccc(NC(=O)c3ccc(C(C)(C)C)cc3)c2)c1 1.67, Cc1cccc(C(=O)Nc2cccc(NC(=O)c3ccc(Cl)cc3)c2)c1 1.77, CCOc1ccccc1NC(=O)c1cccc(NC(=O)C2CCOC2)c1 (stereo unspecified) 1.92, CCOc1ccccc1NC(=O)c1cccc(NC(=O)c2ccc(OC)cc2)c1 1.69, Cc1cccc(C(=O)Nc2cccc(NC(=O)c3cccc(C)c3)c2)c1 1.81, COc1cccc(-c2n[nH]c(=S)n2C(C)C2CC3CCC2C3)c1 (stereo unspecified) 1.64, COc1ccccc1C(=O)Nc1cccc(NC(=O)c2ccccc2C)c1 1.71, Cc1cccc(C(=O)Nc2cccc(NC(=O)c3ccccc3C(C)C)c2)c1 1.66, Cc1cccc(C(=O)Nc2cccc(NC(=O)c3ccccc3OC(F)(F)F)c2)c1 1.76, O=C(Nc1cccc(NC(=O)c2ccccn2)c1)c1ccccc1 1.67, O=C(Nc1cccc(NC(=O)c2cccc(C(F)(F)F)c2)c1)c1ccccc1 1.41, O=C(Nc1cccc(NC(=O)c2ccco2)c1)c1ccccc1 1.68, CC(C1CC2CCC1C2)n1c(-c2ccc(Cl)cc2)n[nH]c1=S (stereo unspecified) 1.69, CCOc1ccccc1NC(=O)c1cccc(NC(=O)c2ccc(C)cc2)c1 1.86, CCOc1ccccc1NC(=O)c1cccc(NC(=O)c2ccccc2OC)c1 1.95
